# Screens (PubChem BioAssay)
# Most compounds without a hit are left out; they make up all but 7.3% or so of the library.
# Tau fibril FP – qHTS for Inhibitors of Tau Fibril Formation, Fluorescence Polarization. K18 P301L tau heparin fibrillization, Alexa594 FP, 6 h. Potency, µM (titrated, usually from 57.7 µM), for inactives: at the highest dose activity, negative = inhibition, hits mostly inhibitors. 0.39% of 280,000 active; note: nearly all actives have a fitted effect of over 55% in size
# Target sequence (P10636 561-689 P618L limits assumed): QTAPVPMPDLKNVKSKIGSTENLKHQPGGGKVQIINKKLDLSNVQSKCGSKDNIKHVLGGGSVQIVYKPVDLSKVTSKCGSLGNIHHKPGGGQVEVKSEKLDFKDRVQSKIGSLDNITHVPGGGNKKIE
#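 Quantitative HTS format: compounds meet 15 uM recombinant K18 P301L tau and Alexa 594-tau tracer in 100 mM sodium acetate pH 7; 20 uM heparin triggers fibrillization at 37 C over 6 hr; FP gives the signal.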
# Gal4-VP16 FLuc – VP16 counterscreen qHTS for inhibitors of ROR gamma transcriptional activity; AID 2546, 2010; 3.5% of 310,000 active; Potency, µM (titrated, usually from 53.6 µM), inactives show top-dose activity, negative = inhibition, usual class: inhibitors; Drosophila S2 Gal4-VP16 UAS-luciferase, luminescence, 20 h;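 note: Gal4-VP16 expression switched on by copper sulfate through the metallothionein promoter; nearly all actives have a fitted effect of over 50% in size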
# RORg inh – qHTS for inhibitors of ROR gamma transcriptional activity; Potency, µM (doses to about 53.6 µM), for the others: at the highest dose activity change, negative = inhibition, hits mostly inhibitors; 5.4% of 310,000 active; Drosophila S2 Gal4-RORgamma UAS-luciferase reporter, 20 h; note: nearly all actives have a fitted effect of over 60% in size
# Target sequence (P51450 whole entry, looked up, the tested form may be a part): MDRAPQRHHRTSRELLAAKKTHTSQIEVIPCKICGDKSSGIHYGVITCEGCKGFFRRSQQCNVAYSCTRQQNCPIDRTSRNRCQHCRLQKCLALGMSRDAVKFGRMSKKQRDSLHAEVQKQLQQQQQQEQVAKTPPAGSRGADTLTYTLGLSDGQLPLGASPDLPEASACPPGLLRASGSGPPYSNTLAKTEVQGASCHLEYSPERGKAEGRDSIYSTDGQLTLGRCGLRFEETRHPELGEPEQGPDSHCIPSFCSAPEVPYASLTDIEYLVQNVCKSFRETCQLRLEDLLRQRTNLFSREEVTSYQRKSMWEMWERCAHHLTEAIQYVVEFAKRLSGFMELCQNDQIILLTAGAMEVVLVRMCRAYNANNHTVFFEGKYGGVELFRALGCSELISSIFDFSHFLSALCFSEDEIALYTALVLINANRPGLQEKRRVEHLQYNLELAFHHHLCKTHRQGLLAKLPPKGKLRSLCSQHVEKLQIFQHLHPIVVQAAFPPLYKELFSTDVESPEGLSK
#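 Luminescence from a UAS-regulated Photinus luciferase reporter in stably transfected Drosophila Schneider cells is measured; decreased signal marks ROR gamma inhibition. Fusion expression is induced by 700 uM copper sulfate for 20 hr.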
# Tau ThT inhib – qHTS for Inhibitors of Tau Fibril Formation, Thioflavin T Binding; recombinant tau K18 P301L, heparin-induced fibrillization, ThT fluorescence; Potency, µM (series often up to 57.4 µM), inactives show at the highest dose activity, negative = inhibition, actives largely listed as inhibitors; 2.1% of 270,000 active; note: nearly all actives have a fitted effect of over 55% in size
#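 Heparin-induced (20 uM) aggregation of recombinant human K18 P301L tau, 15 uM unlabeled with 0.24 uM labeled, pH 7 acetate buffer, 6 hr at 37 C with compound. Fibrils quantified by 30 uM ThT fluorescence after 1 hr ambient incubation.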
# Tau fluor counter – Counterscreen qHTS for Inhibitors of Tau Fibril Formation, Fluorescence Polarization; AID 1463, 2008; Potency, µM (top dose mostly 57.7 µM), without a hit: at the top dose activity change, negative = decrease; 0.93% of 280,000 active; tau K18 P301L (four-repeat tau fragment) Alexa594 fluorescence, heparin fibrillization; note: nearly all actives have a fitted effect of over 55% in size
#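 Human K18 P301L tau (15 uM unlabeled plus 0.24 uM Alexa 594-labeled, final) in 100 mM sodium acetate pH 7 was mixed with compound and 20 uM heparin and incubated 6 hr at 37 C.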
# * hit, by the source's call; ? = inconclusive; / = no result shown; [ ] = dose if it differs, or a comment. Calls come from the whole dose curve; as a rule, active = well fitted curve in the direction sought with a large enough effect; inconclusive = small, poorly fitted or top-dose-only effect, or another doubt; inactive = no such curve, though single readings can be large; an effect the other way counts as inactive or inconclusive. % is set by controls: 0 for no effect and ±100 for the full control effect; potency is the fitted concentration of half-maximal effect.
SMILES,Tau fibril FP,Gal4-VP16 FLuc,RORg inh,Tau ThT inhib,Tau fluor counter
Cc1ccc(C2=NS(=O)(=O)N(C)C(C(=O)NC3CCCCC3)=C2)cc1,/,-6.0%,-1.1%,/,/
CCOC(=O)COc1ccc2ccccc2c1/C=C/[N+](=O)[O-],-0.1%,6.31µM*,12.6µM*,?,4.9%
CC(C)Cn1c(-c2ccc(Br)o2)n[nH]c1=S,-0.3%,?,6.31µM*,-18.4%,-7.2%
Clc1ccc(Nc2nc(C3CC3)cs2)cc1,?,2.2%,-45.0%,?,15.8µM*[quencher]
CC(C)(C)NC(=O)/C(=C/c1ccco1)c1ccccc1,-5.5%,-0.5%,22.5%,-8.7%,-2.5%
O=C(O)C1Nc2c(O)cc(Cl)c([N+](=O)[O-])c2C2C=CCC12 (configuration not stated),14.1µM*,-7.6%,10µM*,7.94µM*,7.08µM*[quencher]
O=C(O)c1csc(N/N=C/c2ccc(Br)cc2)n1,-0.5%,5.01µM*,2.51µM*,?,?
Cc1cc(SCc2ccc([N+](=O)[O-])cc2)nc(=O)[nH]1,/,3.5%,-9.1%,/,/
CC(=O)N1CCN(c2ccc([N+](=O)[O-])c(NCC3CCCO3)c2)CC1 (configuration not stated),-0.9%,-14.4%,3.9%,14.1µM*,0.3%
Cc1cc(C(=O)Nc2sc(C)c(C)c2C#N)no1,1.2%,/,4.4%[0.365 µM],?,-7.2%
COc1ccc(Cl)cc1NC(=S)NCc1cccs1,-8.1%,?,10µM*,0.4%,-29.9%
COC(=O)c1cn(NC(=O)/C=C/c2cccc(OC)c2OC)c(=O)c2ccccc12,0.1%,-1.7%,4.9%,?,-13.7%
CCCCNC(=O)CCn1c(=O)c2ccccc2n(Cc2cccc(Cl)c2)c1=O,1.0%,/,/,7.3%,1.3%
Cc1ccccc1NC(=S)C1=C(O)c2sccc2N(C)S1(=O)=O,-2.7%,?,?,?,-11.0%
Cc1ccc(/C=C2\SC(=S)N(c3cccnc3)C2=O)o1,?,2.1%,-7.6%,15.8µM*,-18.2%
COc1ccccc1-c1nnc(SCC(=O)N2CCCCC2)o1,/,3.8%,1.8%,/,/
Cc1c(Cl)cccc1NC(=O)CSc1nc(=O)[nH]c2c1CCC2,-6.9%,/,/,-5.6%,-1.1%
Cc1ccc2[nH]c(C)c(/C=N/Nc3nc4ccccc4s3)c2c1,?,4.0%,-33.4%,14.1µM*,10µM*[quencher]
O=C(Nc1ccccc1)Nc1nnc(CSCc2ccccc2Cl)s1,10µM*,?,?,21.4%,?
CCCc1nc2ccccc2n1CCOc1ccccc1,1.0%,-6.1%,0.5%,-0.5%,-8.4%
CCC(=O)OCC(=O)C1(OC(=O)CC)C(C)CC2C3C(Cl)CC4=CC(=O)C=C[C@@]4(C)C3C(O)C[C@@]21C (some centres not stated),4.0%,-27.1%,12.6µM*,-13.6%,-14.7%
O=C(Nc1cccc(-c2nn[nH]n2)c1)c1cccs1,/,10µM*,7.94µM*,/,/
O=C(O)CCCN1C(=O)/C(=C\c2ccc(-c3nc4ccccc4s3)o2)SC1=S,?,-4.4%,-3.3%,2.51µM*,?
Cc1csc(N/N=C/c2ccccn2)n1,-0.7%,1.12µM*,0.355µM*,?,-18.5%
COc1cccc(-c2cc(N(C)Cc3ccco3)ncn2)c1,/,0.7%,?,/,/
SMILES,Tau fibril FP,Gal4-VP16 FLuc,RORg inh,Tau ThT inhib,Tau fluor counter
Cc1oc(-c2ccc(Cl)cc2)cc1C(=O)O,2.9%,?,14.1µM*,/,10.3%
CC(NC(=S)NCCCN1CCOCC1)C12CC3CC(CC(C3)C1)C2 (configuration not stated),2.2%,?,10µM*,-7.4%,-6.2%
Clc1ccc(-c2nnc(-c3ccco3)o2)cc1,-3.4%,23.2%,?,?,-8.7%
O=S(=O)(c1ccccc1)N1N=C(c2ccc(Br)cc2)CC1c1ccco1 (configuration not stated),/,2.7%,8.5%,/,/
Clc1cccc(-c2csc(-c3nc(-c4ccc(Br)s4)cs3)n2)c1,-4.0%,/,/,-7.9%,-5.1%
CC(C)(C)c1ccc(S(=O)(=O)N2CCC(Oc3ccc(-n4cnnn4)cc3)CC2)cc1,-2.2%,/,/,9.1%,-14.9%
C=C(C)CNC(=S)N/N=C/c1ccc([N+](=O)[O-])cc1,2.8%,4.47µM*,1.12µM*,-16.3%,-13.4%
COc1cccc(C(=O)NC(=S)Nc2ccc(Cl)cc2C(=O)O)c1,-4.3%,7.08µM*,10µM*,-3.9%,-5.3%
CN1c2c(nc(N)[nH]c2=O)NCC1CNc1ccc(C(=O)NC(CCC(=O)O)C(=O)O)cc1 (configuration not stated),/,-2.1%,14.4%,/,/
O=S(=O)(c1ccc(Cl)c(NC(=S)N/N=C/c2c(F)cccc2F)c1)N1CCOCC1,-14.1%,1.78µM*,2µM*,-8.5%,-21.8%
CCSc1nnc(NC(=O)C2Cc3ccccc3CN2S(=O)(=O)CC)s1 (configuration not stated),-0.8%,-93.1%,?,?,-11.2%
CCc1nc(Nc2ccc(F)c(Cl)c2)c2c3c(sc2n1)CCCC3,-9.8%,/,/,?,-27.5%
CC1=NN(C(N)=S)C(=O)C1N=Nc1ccc(Cl)cc1 (configuration not stated),/,1.12µM*,0.398µM*,/,/
C#C[C@@]1(O)CC[C@@H]2[C@@H]3CCC4=CC(=O)CC[C@@H]4[C@H]3CC[C@]21CC,/,3.6%[17 µM],1.7%[16.9 µM],/,/
O=C(CCN1CCN(c2ccccc2)CC1)N/N=C/c1ccc([N+](=O)[O-])o1,-7.8%,-20.3%,17.8µM*,?,-25.0%
COCc1cc(C)nc2sc3c(=O)n(-c4cc(C)ccc4C)nnc3c12,5.1%,/,/,-1.5%,0.0%
FC(F)(F)c1nc2cc3nc4ccccc4[nH]c3cc2n1,?,-7.3%,-5.3%,5.01µM*,-29.8%
COc1cc(C)c(NC(=S)Nc2cccc(Cl)c2C)cc1OC,-6.2%,?,12.6µM*,-9.7%,-12.5%
Cc1ccc2nc3sc(C(=O)NCc4ccco4)c(N)c3cc2c1,-12.5%,-16.7%,?,?,-29.9%
Cc1ccc(S(=O)(=O)ON=C2CCN(S(=O)(=O)c3ccccc3)CC2)cc1,6.4%,?,-7.9%,11.8%,3.6%
Cc1ccc(OCC(=O)NNC(=S)NC(=O)C2CCCCC2)c(C)c1,/,-15.7%,10µM*,/,/
